For four compounds, outcome and AC50 results are on record in PubChem BioAssay (EPA / NIEHS).

The AC50 is the midpoint of the concentration-response curve, whichever way the signal moves.

Read-out in test [1]: Interleukin-1 alpha (IL1a), IL1A (gene 3552)
Kind of test: BSK_KF3CT_IL1a: BioMAP Diversity Plus: KF3CT Assay for Interleukin-1 alpha (IL1a) Biomarker Activity (AID 2283070). As to conditions: primary human keratinocytes with fibroblasts; actives raise or lower the signal. The method in brief: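 Readout is IL-1a level by ELISA, compared bidirectionally with DMSO as baseline. Cells: human keratinocytes co-cultured with foreskin fibroblasts, harvested 24 h post-dose.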

Read-out in test [2]: TIMP metallopeptidase inhibitor 2 (TIMP2), TIMP2 (gene 7077)
The test can be described thus: BSK_KF3CT_TIMP2: BioMAP Diversity Plus: KF3CT Assay for TIMP metallopeptidase inhibitor 2 (TIMP2) Biomarker Activity (AID 2283071). As to conditions: primary human keratinocytes with fibroblasts; actives raise or lower the signal. The essentials: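 Measurements come from ELISA detection of TIMP-2 at 24 hours in a dosed human keratinocyte and foreskin fibroblast co-culture. DMSO serves as negative control and baseline.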

Read-out in test [3]: Transforming growth factor beta 1 (TGFb1), TGFB1 (gene 7040)
The test can be described thus: BSK_KF3CT_TGFb1: BioMAP Diversity Plus: KF3CT Assay for Transforming growth factor beta 1 (TGFb1) Biomarker Activity (AID 2283072). As to conditions: primary human keratinocytes with fibroblasts; actives raise or lower the signal. The essentials:
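TGF-b1 ELISA on a 24 h dosed co-culture of human keratinocytes and foreskin fibroblasts; cytotoxicity tracked in parallel cultures by SRB staining.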

Read-out in test [4]: C-C motif chemokine 2 (Homo sapiens) (UniProt P13500)
The test can be described thus: BSK_KF3CT_MCP1: BioMAP Diversity Plus: KF3CT Assay for Monocyte Chemoattractant Protein 1 (MCP1/CCL2) Biomarker Activity (AID 2283073). As to conditions: primary human keratinocytes with fibroblasts; actives raise or lower the signal. The essentials:
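Keratinocytes and foreskin fibroblasts were co-cultured, dosed with chemical, and sampled 24 h later. MCP-1 was quantified by ELISA, and the endpoint was analyzed with bidirectional fitting using DMSO as negative control.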

Read-out in test [5]: Matrix Metallopeptidase 9 (MMP9), MMP9 (gene 4318)
Kind of test: BSK_KF3CT_MMP9: BioMAP Diversity Plus: KF3CT Assay for Matrix Metallopeptidase 9 (MMP9) Biomarker Activity (AID 2283074).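 For AC50: MMP9 protein level quantified by ELISA in the co-culture.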 As to conditions: primary human keratinocytes with fibroblasts; actives raise or lower the signal. The essentials:
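Values come from bidirectional fitting relative to DMSO of MMP-9 levels, which were measured by ELISA. Measurements were taken 24 h after chemical dosing of a keratinocyte and foreskin fibroblast co-culture.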

Read-out in test [6]: urokinase plasminogen activator (uPA), PLAU (gene 5328)
The test can be described thus: BSK_KF3CT_uPA: BioMAP Diversity Plus: KF3CT Assay for urokinase plasminogen activator (uPA) Biomarker Activity (AID 2283075). As to conditions: primary human keratinocytes with fibroblasts; actives raise or lower the signal. The method in brief:
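Values derive from bidirectional fitting against DMSO controls. Keratinocyte/foreskin fibroblast co-cultures received chemical; 24 h later uPA was detected by ELISA, with SRB total-protein staining in parallel wells for overt cytotoxicity.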

Read-out in test [7]: CD40, CD40 (gene 958)
Kind of test: BSK_LPS_CD40: BioMAP Diversity Plus: LPS Assay for CD40 Biomarker Activity (AID 2283076). As to conditions: primary human HUVEC with PBMC; actives raise or lower the signal. The method in brief: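 CD40 signal, measured by ELISA, is fitted in both directions relative to DMSO vehicle. The system is an LPS-driven human vascular primary co-culture of endothelial cells and PBMC, sampled 24 h after compound addition.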

Read-out in test [8]: Interleukin-8 (IL8), CXCL8 (gene 3576)
Kind of test: BSK_LPS_IL8: BioMAP Diversity Plus: LPS Assay for Interleukin-8 (IL8) Biomarker Activity (AID 2283078). As to conditions: primary human HUVEC with PBMC; actives raise or lower the signal. The essentials:
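Endothelial cells and PBMC from human donors are co-cultured, treated with chemicals and LPS, then assayed for IL-8 by ELISA after 24 h. Parallel SRB staining (0.1% SRB after 10% TCA fixation, 560 nm) flags cytotoxicity.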

Test [9] is described as follows: BSK_LPS_SRB: Viability Assessment in the BioMAP Diversity Plus: LPS Assay (AID 2283079).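 Note: total protein by sulforhodamine B absorbance as a cytotoxicity measure; measured one day after compound addition; fitted in both directions against DMSO so loss or gain of signal counts.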 As to conditions: primary human HUVEC with PBMC. The method in brief:
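Overt cytotoxicity was gauged by sulforhodamine B total-protein staining in a primary human vascular endothelial and mononuclear cell co-culture 24 h post-dosing. Activity was fitted in both directions relative to DMSO.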

Read-out in test [10]: Interleukin-1 alpha (IL1a), IL1A (gene 3552)
Kind of test: BSK_LPS_IL1a: BioMAP Diversity Plus: LPS Assay for Interleukin-1 alpha (IL1a) Biomarker Activity (AID 2283080). As to conditions: primary human HUVEC with PBMC; actives raise or lower the signal. The method in brief: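 Measured: IL-1 alpha via ELISA at 24 h in LPS-activated human umbilical vein endothelium–PBMC co-culture. Baseline: DMSO, bidirectional fitting.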

Read-out in test [11]: Monocyte Chemoattractant Protein-1 (MCP1), CCL2 (gene 6347)
The test can be described thus: BSK_LPS_MCP1: BioMAP Diversity Plus: LPS Assay for Monocyte Chemoattractant Protein-1 (MCP1) Biomarker Activity (AID 2283081).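 For AC50: secreted MCP-1 protein quantified by ELISA in culture supernatant.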 As to conditions: primary human HUVEC with PBMC; actives raise or lower the signal. The essentials:
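LPS-stimulated HUVEC/PBMC co-culture; chemical, 24 h; MCP-1 by ELISA; bidirectional fit vs DMSO; cytotoxicity via SRB (0.1% stain, 10% TCA fix, 560 nm) in parallel wells.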

Test [12] in a line: BSK_LPS_PGE2: BioMAP Diversity Plus: LPS Assay for Prostaglandin E2 (PGE2) Biomarker Activity (AID 2283082). As to conditions: primary human HUVEC with PBMC; actives raise or lower the signal. The method in brief:
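Primary human endothelial cells and blood mononuclear cells, co-cultured with LPS, receive test chemical; PGE2 ELISA follows at 24 h, with SRB-stained parallel cultures flagging cytotoxicity.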

Read-out in test [13]: Macrophage colony-stimulating factor (MCSF), CSF1 (gene 1435)
The test can be described thus: BSK_LPS_MCSF: BioMAP Diversity Plus: LPS Assay for Macrophage colony-stimulating factor (MCSF) Biomarker Activity (AID 2283083). As to conditions: primary human HUVEC with PBMC; actives raise or lower the signal. The method in brief: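 Compound is added to a human vascular primary co-culture of umbilical vein endothelium and blood mononuclear cells. After 24 h, M-CSF is quantified by ELISA. Signal changes are fitted in both directions against DMSO.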

Read-out in test [14]: Tissue Factor, F3 (gene 2152)
Kind of test: BSK_LPS_TissueFactor: BioMAP Diversity Plus: LPS Assay for Tissue Factor Biomarker Activity (AID 2283084). As to conditions: primary human HUVEC with PBMC; actives raise or lower the signal. The essentials: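 In this co-culture system of umbilical vein endothelium with PBMC, stimulated with LPS, cell-surface CD142 is detected by ELISA at 24 h. Endpoint values derive from bidirectional fitting, DMSO serving as baseline.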

Read-out in test [15]: Tumor necrosis factor (Homo sapiens) (UniProt P01375)
The test can be described thus: BSK_LPS_TNFa: BioMAP Diversity Plus: LPS Assay for Tumour Necrosis Factor alpha (TNFa) Biomarker Activity (AID 2283085). As to conditions: primary human HUVEC with PBMC; actives raise or lower the signal. The essentials:
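ELISA-based TNFa endpoint in a human endothelial–PBMC co-culture sampled 24 h post-exposure. Curves were fitted in both directions using DMSO as baseline of activity.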

Read-out in test [16]: Vascular cell adhesion molecule 1 (VCAM1), VCAM1 (gene 7412)
Kind of test: BSK_LPS_VCAM1: BioMAP Diversity Plus: LPS Assay for Vascular cell adhesion molecule 1 (VCAM1) Biomarker Activity (AID 2283086). As to conditions: primary human HUVEC with PBMC; actives raise or lower the signal. The method in brief:
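Measured by ELISA: VCAM-1 in LPS-activated HUVEC/PBMC co-cultures 24 h after treatment. Values reflect bidirectional fitting with DMSO as baseline.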

Read-out in the next test: CD38, CD38 (gene 952)
Kind of test: BSK_SAg_CD38: BioMAP Diversity Plus: SAg Assay for CD38 Biomarker Activity (AID 2283087). As to conditions: primary human HUVEC with PBMC; actives raise or lower the signal. The method in brief:
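Measures CD38 on a human endothelial/PBMC co-culture driven by SEB and TSST-1, 24 h after compound exposure, using ELISA with fluorescence detection; DMSO defines baseline for bidirectional curve fitting.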

Read-out in test [17]: CD40, CD40 (gene 958)
The test can be described thus: BSK_SAg_CD40: BioMAP Diversity Plus: SAg Assay for CD40 Biomarker Activity (AID 2283088). As to conditions: primary human HUVEC with PBMC; actives raise or lower the signal. The essentials:
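Fluorescence ELISA read-out of CD40 from umbilical vein endothelium plus peripheral blood mononuclear cells, sampled 24 h after dosing. Values come from bidirectional curve fitting with DMSO as baseline.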

Read-out in the next test: CD69, CD69 (gene 969)
Kind of test: BSK_SAg_CD69: BioMAP Diversity Plus: SAg Assay for CD69 Biomarker Activity (AID 2283089).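 For AC50: cell surface CD69 protein quantified by ELISA with fluorescence detection.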 As to conditions: primary human HUVEC with PBMC; actives raise or lower the signal. The method in brief: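 HUVEC co-cultured with PBMC were dosed with chemical, and CD69 was measured by ELISA with fluorescence read-out 24 h later. Bidirectional curve fitting used DMSO as negative control and activity baseline.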

Calls of active or inactive are those of the source. Rule for the calls: active = hit-call score of the fitted dose curve at least 0.9, where 1 is the maximum; inactive = score below 0.9.

Tumor necrosis factor (Homo sapiens), sequence (P01375 whole entry, looked up): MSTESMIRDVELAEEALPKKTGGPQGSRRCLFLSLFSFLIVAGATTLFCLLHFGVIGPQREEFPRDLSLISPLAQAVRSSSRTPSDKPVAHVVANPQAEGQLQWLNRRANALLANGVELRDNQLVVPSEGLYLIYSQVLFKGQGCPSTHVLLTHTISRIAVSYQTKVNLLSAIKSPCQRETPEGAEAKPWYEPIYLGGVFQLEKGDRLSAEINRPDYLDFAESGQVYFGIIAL

On to `O=C(O)C1C(C(=O)O)C2(Cl)C(Cl)=C(Cl)C1(Cl)C2(Cl)Cl` (stereo not drawn), for which the result in [1], in test [2], in test [3], in test [4], in test [5] and in [6] was inactive. Further, the outcome with CD40, CD40 (gene 958) [7] was “inactive”; in [8], “inactive”; in [9] it was “inactive”; in test [10] it was “inactive”; in test [11], “inactive”; in [12], “inactive”. The outcome in test [13] is “inactive”; in test [14], “inactive”; in test [15], “inactive”; in test [16], “inactive”; with CD38, CD38 (gene 952) it was “inactive”; with CD40, CD40 (gene 958) [17] it was “inactive”. For the same compound, in the test with CD69, CD69 (gene 969), the result was inactive.

Consider `CCN(CC)c1ccccc1`, for which the outcome in [1], in test [2], in test [3], in test [4], in [5] and in test [6] was inactive. Moreover, the outcome in the test with CD40, CD40 (gene 958) [7] is “inactive”; in test [8], “inactive”; in test [9] it was “inactive”; in test [10] it was “inactive”; in test [11], “inactive”; in [12], “inactive”. Moreover, the outcome in test [13] was “inactive”; in test [14], “inactive”; in test [16] it was “inactive”; with CD38, CD38 (gene 952), “inactive”; in the test with CD40, CD40 (gene 958) [17], “inactive”; in the test with CD69, CD69 (gene 969) it was “inactive”.

As to `CCCCC(CC)COP(=O)(Oc1ccccc1)Oc1ccccc1` (stereo not drawn), the concentration at half-maximal activity (AC50) in test [1] was 5.46 µM (active); in [2], 6.54 µM (active); in test [3], 5.46 µM (active); in test [5], 3.71 µM (active); in test [6], 4.9 µM (active); with CD40, CD40 (gene 958) [7] it was 13.5 µM (active). The half-maximal activity concentration (AC50) was 20 µM (active) in test [8]; 20 µM (active) in test [9]; 20 µM (active) in [10]; 7.43 µM (active) in test [11]; 8.19 µM (active) in test [13]; 13 µM (active) in test [16]. Further, the AC50 with CD38, CD38 (gene 952) was 20 µM (active); in the test with CD40, CD40 (gene 958) [17] it was 20 µM (active); in the test with CD69, CD69 (gene 969) it was 13.3 µM (active). Besides, the result in [4], in test [12] and in [14] was inactive.

Take `CCCN(CCC)c1c([N+](=O)[O-])cc(C(C)C)cc1[N+](=O)[O-]`: the result in test [1], in test [2], in [3], in [4], in [6] and in test [12] was inactive. Also, the result in test [14] was inactive. In addition, the half-maximal activity concentration (AC50) in test [5] is 14.6 µM (active); in the test with CD40, CD40 (gene 958) [7], 31 µM (active); in test [8] it was 31.9 µM (active); in [9], 31.2 µM (active); in test [10], 31.5 µM (active); in test [11], 31.3 µM (active). Further, the concentration at half-maximal activity (AC50) in test [13] was 26.2 µM (active); in test [16] it was 26.1 µM (active); in the test with CD38, CD38 (gene 952), 28.6 µM (active); in the test with CD40, CD40 (gene 958) [17], 30.1 µM (active); with CD69, CD69 (gene 969), 33.5 µM (active).
